Inconclusive results are not listed. Active and inactive are the calls of the source. Calls follow the shape of the dose curve; as a rule, active = well fitted curve in the direction sought with a large enough effect; inconclusive = small, poorly fitted or top-dose-only effect, or another doubt; inactive = no such curve, though single readings can be large; an effect the other way counts as inactive or inconclusive. Where a SMILES comes first, the peptide text is derived from it. [ ]: non-standard residue; d: D form. Ala(indol-2-yl) = N[C@@H](Cc1cc2ccccc2[nH]1)C(=O)O; Aib = CC(C)(N)C(=O)O
What was measured:
[1] = P-glycoprotein substrates identified in KB-8-5-11 adenocarcinoma cell line, qHTS therapeutic library screen (AID 1346987); also: nearly all actives have a fitted effect of over 65% in size; also: potency is read from the fitted curve at half-maximal effect; as to activity change, negative = cytotoxicity: % is scaled to controls: 0 for no effect and ±100 for the full control effect
Procedure, shortened: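 Human cervical adenocarcinoma KB-8-5-11 cells, selected in colchicine to over-express P-gp and assayed without it, were exposed for 72 h to titrated compounds. An ATP-based luminescent viability signal gave AC50.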

[2] = test system: Zika virus NS2B-NS3 protease (linked construct); test: Primary screen NINDS Rhodamine qHTS for Zika virus inhibitors (AID 1347160); also: nearly all actives have a fitted effect of over 55% in size; as to activity change, negative = inhibition: % is scaled to controls: 0 for no effect and ±100 for the full control effect
Procedure, shortened: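 Single-chain NS2B-NS3 protease, 25 nM, pH 8.0; compounds preincubated 15 min. Activity: Rhodamine110 release from 1.5 microM substrate over 15 min, room temperature, data fitted to 4-parameter Hill.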

[3] = Primary qHTS for inhibitors of nuclear receptor binding SET domain protein 2 (NSD2) in an isogenic RCH-ACV NSD2 p.E1099K mutant (9B) (AID 1645876); also: nearly all actives have a fitted effect of over 70% in size; also: potency is read from the fitted curve at half-maximal effect
[4] = target: Phospholipid hydroperoxide glutathione peroxidase GPX4 (Homo sapiens) (UniProt P36969); test: Primary qHTS Assay for Inhibitors of Recombinant Selenoprotein Glutathione Peroxidase 4 (GPX4) (AID 1845192); also: % is scaled to controls: 0 for no effect and ±100 for the full control effect; nearly all actives have a fitted effect of over 65% in size
Chain of Phospholipid hydroperoxide glutathione peroxidase GPX4 (Homo sapiens) (P36969 whole entry, looked up): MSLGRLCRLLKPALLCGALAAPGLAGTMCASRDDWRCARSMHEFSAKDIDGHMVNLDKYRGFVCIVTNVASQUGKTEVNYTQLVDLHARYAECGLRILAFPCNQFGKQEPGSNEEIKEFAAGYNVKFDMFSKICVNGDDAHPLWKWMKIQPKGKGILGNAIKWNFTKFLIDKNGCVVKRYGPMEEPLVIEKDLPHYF
Procedure, shortened: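 qHTS, GR-coupled: GPX4 200 nM + cpd 30 min RT → GSH 1 mM, NADPH 0.5 mM, GR 100 nM → CHP 0.5 mM start; fluor 340/450 at t0 and t15 min; no-enzyme wells as control.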

[5] = target: Luciferin 4-monooxygenase (Photinus pyralis) (UniProt P08659); test: Primary firefly luciferase (FLuc) qHTS assay for identification of artifact compounds. (AID 1845220); conditions: outcome: dose series up to 54.1 µM unless noted; also: nearly all actives have a fitted effect of over 60% in size;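 as to activity change, negative = inhibition: plate controls were DMSO vehicle for no effect and no enzyme for full effect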
Procedure, shortened: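 In this counter-screen for luciferase artifacts, test compounds met substrate (10 uM each luciferin and ATP) before 10 nM enzyme started the reaction. Light output was measured 5 min later.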

[6] = test system: Nanoluciferase (engineered Oplophorus gracilirostris luciferase); test: Primary Nanoluciferase (NLuc) qHTS assay for identification of artifact compounds. (AID 1845222);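 also: NLuc secreted into diluted conditioned medium of S16 cells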
Procedure, shortened: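 Using secreted nanoluciferase in S16 culture medium (0.22 um filtered, 1:55 dilution), compounds were preincubated 15 min at RT. Signal was generated with Nano-Glo reagent (1:100) over 5 min.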

[7] = test system: CRL-7250; test: Cytotoxic Profiling of Annotated Libraries Using Quantitative High-Throughput Screening (AID 1296008); conditions: Five cell lines viability, CellTiter-Glo ATP luminescence, 48-72 h; max response: stronger effect = lower value; also: nearly all actives have a fitted effect of over 60% in size; also: potency is read from the fitted curve at half-maximal effect; as to max response: % is scaled to controls: 0 for no effect and ±100 for the full control effect
Procedure, shortened: (§1)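 Compounds were pin-transferred onto cells and incubated 48 or 72 hr at 37 degree Celsius, 95% humidity. CellTiter-Glo was added, plates sat 10 min at room temperature, then ATP-coupled luminescence was imaged as the viability read-out.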

[8] = test system: HEK293; test: as above; conditions: Five cell lines viability, CellTiter-Glo ATP luminescence, 48-72 h; max response: stronger effect = lower value
Procedure, shortened: as §1

[9] = test system: HaCat; test: as above; conditions: Five cell lines viability, CellTiter-Glo ATP luminescence, 48-72 h; max response: stronger effect = lower value
Procedure, shortened: as §1

[10] = test system: NIH3T3; test: as above; conditions: Five cell lines viability, CellTiter-Glo ATP luminescence, 48-72 h; max response: stronger effect = lower value
Procedure, shortened: as §1

[11] = test system: C33A; test: Primary qHTS to identify gynecologic anti-cancer compounds using libraries of approved drugs and bioactive compounds (AID 1345084); conditions: Gynecologic cancer cell panel viability, ATPlite luminescence, 48 h; series mostly up to 57.5 µM; also: nearly all actives have a fitted effect of over 55% in size; also: potency is read from the fitted curve at half-maximal effect
Procedure, shortened: (§2)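 Cells, 1,000 per well, were allowed to settle for 16 h at 37 C before compound addition. Five concentrations were tested for 48 h, and viability was read by ATPlite luminescence after 15 min at room temperature.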

[12] = test system: Es-2; test: as above; conditions: Gynecologic cancer cell panel viability, ATPlite luminescence, 48 h; series mostly up to 57.5 µM
Procedure, shortened: as §2

[13] = test system: Hek293T; test: as above; conditions: Gynecologic cancer cell panel viability, ATPlite luminescence, 48 h, control line for the selectivity index; series mostly up to 57.5 µM
Procedure, shortened: as §2

[14] = test system: OV90; test: as above; conditions: Gynecologic cancer cell panel viability, ATPlite luminescence, 48 h; series mostly up to 57.5 µM
Procedure, shortened: as §2

[15] = test system: PA-1; test: as above; conditions: Gynecologic cancer cell panel viability, ATPlite luminescence, 48 h; series mostly up to 57.5 µM
Procedure, shortened: as §2

[16] = test system: Tov-21-G; test: as above; conditions: Gynecologic cancer cell panel viability, ATPlite luminescence, 48 h; series mostly up to 57.5 µM
Procedure, shortened: as §2

[17] = test system: Tov112D; test: as above; conditions: Gynecologic cancer cell panel viability, ATPlite luminescence, 48 h; series mostly up to 57.5 µM
Procedure, shortened: as §2

[18] = Primary redox qHTS assay for identification of artifact compounds. (AID 1845223);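 also: 0% = DMSO and 100% = reference compound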
Procedure, shortened: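 Redox-cycling detection via DTT (250 uM final) oxidation coupled to Amplex Red (25 uM)/HRP (250 mU/mL) in HBSS. 15 min preincubation plus 30 min after DTT, room temperature. Ex/Em 525/598 nm; 4-parameter Hill fit against DMSO and 10 uM DA3003.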

[19] = test system: CASKI; test: Primary qHTS to identify gynecologic anti-cancer compounds using libraries of approved drugs and bioactive compounds (AID 1345084); conditions: Gynecologic cancer cell panel viability, ATPlite luminescence, 48 h; series mostly up to 57.5 µM; also: nearly all actives have a fitted effect of over 55% in size; also: potency is read from the fitted curve at half-maximal effect
Procedure, shortened: as §2

[20] = target: Calcium and integrin-binding protein 1 (Homo sapiens) (UniProt Q99828); test: Primary qHTS for Identification of Calcium Integrin Binding Protein 1 (CIB1) Competitor (AID 1508620);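 also: GST tagged CIB1 binding a fluorescein labelled alphaIIb integrin peptide tracer; top concentration of the series differs between compounds; % is scaled to controls: 0 for no effect and ±100 for the full control effect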
Chain of Calcium and integrin-binding protein 1 (Homo sapiens) (Q99828 whole entry, looked up): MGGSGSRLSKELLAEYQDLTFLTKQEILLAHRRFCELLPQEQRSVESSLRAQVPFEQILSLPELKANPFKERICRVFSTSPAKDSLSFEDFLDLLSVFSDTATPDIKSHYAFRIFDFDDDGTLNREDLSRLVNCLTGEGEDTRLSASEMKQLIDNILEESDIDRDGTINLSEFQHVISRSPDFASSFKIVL
Procedure, shortened: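 Fluorescence polarization competition: CIB1-GST (1 uM final) preincubated with compound 15 min at room temperature, then FITC-labeled alphaIIb peptide (100 nM final) added for another 15 min. Polarization read at Ex 480/Em 540.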

COC1CC(O[C@H]2CC[C@]3(C=O)C4CC[C@]5(C)[C@@H](C6=CC(=O)OC6)CC[C@]5(O)[C@@H]4CC[C@@H]3C2)OC(C)C1O[C@@H]1O[C@H](CO)[C@@H](O[C@@H]2O[C@H](CO)[C@@H](O)[C@H](O)[C@H]2O)[C@H](O)[C@H]1O (some centres not stated)
inactive: Potency [2] | Potency [4] | activity change, negative = inhibition [5] 0.154% [at 11.6 µM] | activity, negative = inhibition [6] 1.46% [at 11.6 µM] | max response [10] 3.23%
active: Potency [1] 123 nM | Potency [3] 77.4 nM | Potency [7] 123 nM | Potency [8] 219 nM | Potency [9] 873 nM | Potency [11] 178 nM | Potency [12] 398 nM | Potency [13] 447 nM | Potency [14] 1580 nM | Potency [15] 447 nM | Potency [16] 224 nM | Potency [17] 112 nM

CC(=O)OC[C@]12C[C@H](OC(=O)CC(C)C)C(C)=C[C@H]1O[C@@H]1[C@H](O)[C@@H](OC(C)=O)[C@@]2(C)[C@@]12CO2
active: Potency [1] 25.2 nM | Potency [3] 22.4 nM | Potency [7] 89.3 nM | Potency [8] 22.4 nM | Potency [9] 224 nM | Potency [10] 50.2 nM | Potency [19] 199 nM | Potency [12] 100 nM | Potency [13] 112 nM | Potency [14] 2510 nM | Potency [16] 224 nM | Potency [17] 224 nM
inactive: Potency [2] | Potency [4] | outcome [5] inactive [at 25.7 µM] | Potency [6] | Potency [18]

C[C@@H]1C[C@@H](O)[C@]2(O)O[C@@H]3C[C@@]4(C=O)C(CC[C@@H]5C4CC[C@]4(C)[C@@](O)(C6=CC(=O)OC6)CC[C@]54O)C[C@H]3OC2O1 (some centres not stated)
inactive: Potency [2] | Potency [20] | Potency [4] | outcome [5] inactive [at 25.7 µM] | Potency [6] | Potency [18] | max response [10] -15.7%
active: Potency [1] 1590 nM | Potency [3] 709 nM | Potency [7] 796 nM | Potency [8] 1120 nM | Potency [9] 5020 nM | Potency [11] 2820 nM | Potency [12] 3550 nM | Potency [13] 3160 nM | Potency [16] 1780 nM | Potency [17] 891 nM

CC(=O)OC[C@]12C[C@H](OC(=O)CC(C)C)C(C)=C[C@H]1O[C@@H]1[C@H](O)C[C@@]2(C)[C@]12CO2
active: Potency [1] 709 nM | Potency [3] 632 nM | Potency [7] 3170 nM | Potency [8] 563 nM | Potency [9] 6320 nM | Potency [10] 893 nM | Potency [11] 2820 nM | Potency [12] 3980 nM | Potency [13] 1000 nM | Potency [14] 4470 nM | Potency [15] 1000 nM | Potency [16] 4470 nM | Potency [17] 2240 nM
inactive: Potency [2] | Potency [20] | Potency [4] | outcome [5] inactive [at 25.7 µM] | Potency [6] | Potency [18]

CC1=C[C@H]2O[C@@H]3C[C@H]4OC(=O)/C=C/C=C/C(=O)OCC/C(C)=C/C(=O)OC[C@@]2(CC1)[C@]4(C)[C@]31CO1
active: Potency [1] 17.8 nM | Potency [3] 5.6 nM | Potency [7] 25.2 nM | Potency [8] 8 nM | Potency [9] 112 nM | Potency [10] 28.2 nM | Potency [19] 112 nM | Potency [12] 25.1 nM | Potency [15] 70.8 nM | Potency [16] 89.1 nM
inactive: Potency [2] | Potency [20] | Potency [4] | outcome [5] inactive [at 25.7 µM] | Potency [6] | Potency [18]

CC(C)(NC(=O)[C@@H](N)Cc1ccc(O)cc1)C(=O)N[C@@H](Cc1cc2ccccc2[nH]1)C(=O)N[C@@H](Cc1ccccc1)C(=O)O (H-Y[Aib][Ala(indol-2-yl)]F-OH)
inactive: activity change, negative = cytotoxicity [1] 5.29% [at 9.29 µM] | activity change, negative = inhibition [2] -10.9% [at 10.7 µM] | Potency [20] | activity change, negative = viability loss [3] -7% [at 9.23 µM] | activity change, negative = inhibition [4] -0.548% [at 9.73 µM] | activity change, negative = inhibition [5] 1.26% [at 11.6 µM] | activity, negative = inhibition [6] 2.82% [at 11.6 µM] | redox activity (% of DA3003) [18] 9.88% [at 11.5 µM] | max response [7] -5.29% | max response [8] -3.45% | max response [9] -4.8% | activity change, negative = cytotoxicity [11] 17.2% [at 11.6 µM] | activity change, negative = cytotoxicity [19] 4.29% [at 11.6 µM] | activity change, negative = cytotoxicity [12] 0.783% [at 11.6 µM] | activity change, negative = cytotoxicity [13] -0.36% [at 11.6 µM] | activity change, negative = cytotoxicity [14] 2.67% [at 11.6 µM] | activity change, negative = cytotoxicity [15] 2.34% [at 11.6 µM] | activity change, negative = cytotoxicity [16] 16.4% [at 11.6 µM] | activity change, negative = cytotoxicity [17] -10.9% [at 11.6 µM]

CC[C@@H]1C[C@H]2CC[C@H](O2)[C@H](C)C(=O)O[C@@H](C)C[C@@H]2CC[C@@H](O2)[C@@H](C)C(=O)O[C@H](CC)C[C@H]2CC[C@H](O2)[C@H](C)C(=O)O[C@@H](C)C[C@@H]2CC[C@@H](O2)[C@@H](C)C(=O)O1
active: Potency [1] 1930 nM | Potency [3] 19.2 nM | Potency [7] 385 nM | Potency [8] 54.4 nM | Potency [9] 1530 nM | Potency [10] 86.2 nM | Potency [11] 316 nM | Potency [19] 447 nM | Potency [12] 708 nM | Potency [13] 631 nM | Potency [14] 398 nM | Potency [15] 355 nM | Potency [16] 794 nM | Potency [17] 562 nM
inactive: Potency [2] | Potency [20] | Potency [4] | outcome [5] inactive [at 25.7 µM] | Potency [6]

OCc1nnc2n1-c1ccc(Cl)cc1C(c1ccccc1Cl)=NC2
inactive: Potency [1] | Potency [2] | Potency [20] | Potency [3] | Potency [4] | outcome [5] | Potency [6] | Potency [18] | max response [7] 0.641% | max response [8] -7.41% | max response [9] -38% | Potency [11] | Potency [19] | Potency [12] | Potency [13] | Potency [14] | Potency [16] | Potency [17]

Reference: PubChem BioAssay (NCATS)
